Giardia kill = Small Molecules that selectively kill Giardia lamblia: qHTS. Giardia lamblia trophozoite viability. activity change, % at 7.66 µM, hits read low. actives 0.15% (n = 340,000); in the data active = activity change below about -80%; inconclusive = between about -30% and that limit;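 note: parasites exposed to compound for two days anaerobically before the ATP read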
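Giardia lamblia trophozoites (100 cells/well) were incubated with compounds for 48 h at 37 deg C under anaerobic conditions. Viability was read as ATP content by one-step luminescence after 15-30 min at room temperature.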
ELG1 DNA repair = qHTS screen for small molecules that inhibit ELG1-dependent DNA repair in human embryonic kidney (HEK293T) cells expressing luciferase-tagged ELG1. actives 2.3% (n = 330,000). AID 504467, 2011. HEK293T ELG1-luciferase reporter, luminescence, 16 h; DNA damage induced by 5-fluorouridine. Potency, µM (series often up to 46.1 µM), most hits filed as inhibitors; note: nearly all actives have a fitted effect of over 55% in size
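5-Fluorouridine DNA damage + compound/DMSO, 2,000 cells/well, 16 h, 37 °C/5% CO2. ONE-Glo, 30 min RT, luminescence. Readout = decrease in reporter signal.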
TDP1 inh = qHTS Assay for Inhibitors of Tyrosyl-DNA Phosphodiesterase (TDP1); Potency, µM (top dose mostly 130 µM), hits mostly inhibitors; recombinant TDP1, AlphaScreen DNA substrate cleavage; actives 0.28% (n = 350,000); Tyrosyl-DNA phosphodiesterase 1 (Homo sapiens), Q9NUW8; note: nearly all actives have a fitted effect of over 40% in size
Target sequence (Q9NUW8 whole entry, looked up): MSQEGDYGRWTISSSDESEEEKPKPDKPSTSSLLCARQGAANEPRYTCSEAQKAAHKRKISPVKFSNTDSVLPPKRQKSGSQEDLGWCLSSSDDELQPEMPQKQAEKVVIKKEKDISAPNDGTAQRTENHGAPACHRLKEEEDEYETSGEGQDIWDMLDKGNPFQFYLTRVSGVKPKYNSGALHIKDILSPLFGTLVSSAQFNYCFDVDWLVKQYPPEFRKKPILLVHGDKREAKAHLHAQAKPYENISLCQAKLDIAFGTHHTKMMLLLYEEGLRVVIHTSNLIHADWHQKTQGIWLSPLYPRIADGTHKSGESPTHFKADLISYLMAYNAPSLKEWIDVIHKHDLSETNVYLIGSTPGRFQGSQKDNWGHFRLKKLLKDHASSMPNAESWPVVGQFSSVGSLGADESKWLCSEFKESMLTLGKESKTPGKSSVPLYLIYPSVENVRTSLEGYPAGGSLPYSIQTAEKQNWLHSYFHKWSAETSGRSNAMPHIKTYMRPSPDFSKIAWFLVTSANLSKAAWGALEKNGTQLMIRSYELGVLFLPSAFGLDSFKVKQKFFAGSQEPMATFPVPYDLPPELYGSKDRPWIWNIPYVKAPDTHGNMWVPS
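Recombinant E. coli-expressed Tdp1 (1 nM) preincubated with compound 15 min at RT, then 5'-biotin/3'-phosphotyrosine-FITC DNA substrate (15 nM) added for 5 min. AlphaScreen beads (10 ug/ml) added, 10 min RT; tyrosine-FITC cleavage read as signal loss.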
DT40 TDP1 CPT = qHTS for Inhibitors of human tyrosyl-DNA phosphodiesterase 1 (TDP1): qHTS in cells in presence of CPT; actives 12% (n = 420,000); Potency, µM (highest dose often 46.2 µM), usual class: inhibitors; chicken DT40 Tdp1-/-;hTDP1 cells + 20 nM CPT, ATP luminescence, 48 h; AID 686979, 2013; note: nearly all actives have a fitted effect of over 55% in size
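Cell growth measured by CellTiter-Glo luminescence after a minimum 48 h, 37 C compound exposure with 20 nM CPT in Tdp1-knockout DT40 cells stably expressing hTDP1, seeded 400/well; qHTS titration format.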
TDP1 cell noCPT = qHTS for Inhibitors of human tyrosyl-DNA phosphodiesterase 1 (TDP1): qHTS in cells in absence of CPT | actives 15% (n = 420,000) | Potency, µM (highest dose often 46.2 µM), usual class: inhibitors | DT40 Tdp1-/- hTDP1 cells, no CPT, ATP luminescence, 48 h | AID 686978, 2013; note: nearly all actives have a fitted effect of over 55% in size
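Chicken DT40 Tdp1-/- cells complemented with human TDP1, screened without camptothecin (DMSO vehicle only), 400 cells/well. Compounds pin-transferred, cells incubated at 37 °C for at least 48 hr. Growth read as ATP-dependent luminescence (CellTiter-Glo, 30 min at RT).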
IL1B secr inh = qHTS for Inhibitors of Inflammasome Signaling: IL-1-beta AlphaLISA Primary Screen. THP-1 LPS/ATP IL-1B secretion, AlphaLISA, 16 h; stronger effect = lower value. actives 4.7% (n = 360,000). activity change, % at 57.5 µM; in the data active = activity change below about -50%; inconclusive = mostly about -30% to -49%
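THP-1 cells pretreated 1 hr with compounds (up to 57.5 uM final), then stimulated with LPS (250 ng/mL final) plus ATP (1.25 mM final); secreted IL-1B measured by AlphaLISA after 16 hr, decreased signal indicating inhibition.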
Each line names hits and unclear results; the compound was inactive in the other large screens. In the library only some 19% were active in any assay of this set; here they are far more common. Unless noted, calls come from the whole dose curve; as a rule, active = well fitted curve in the direction sought with a large enough effect; inconclusive = small, poorly fitted or top-dose-only effect, or another doubt; inactive = no such curve, though single readings can be large; an effect the other way counts as inactive or inconclusive.

COc1ccc(C(=O)NCc2csc(-c3cccs3)n2)cc1	none
Cc1ccc(C2(c3ccccc3)NC(=O)N(CC(=O)N3CC(=O)Nc4ccccc43)C2=O)cc1C (stereo not given)	DT40 TDP1 CPT inconclusive, TDP1 cell noCPT 23µM
O=C(C1CCCN(S(=O)(=O)c2ccccc2)C1)N1CCCc2ccccc21 (stereo not given)	ELG1 DNA repair 23µM, DT40 TDP1 CPT inconclusive, TDP1 cell noCPT 18µM
O=c1[nH]cnc2scc(-c3ccc(-c4ccccc4)cc3)c12	Giardia kill inconclusive, ELG1 DNA repair inconclusive, TDP1 cell noCPT inconclusive, IL1B secr inh -68
CCN1CCOC(=O)C1CC(=O)Nc1cc(Cl)ccc1C (stereo not given)	DT40 TDP1 CPT 7.3µM, TDP1 cell noCPT 15µM (no result: Giardia kill, ELG1 DNA repair, IL1B secr inh)
Cc1ccc(S(=O)(=O)NCc2ccc(C(=O)N3CCN(c4ccccc4)CC3)cc2)cc1	DT40 TDP1 CPT inconclusive, TDP1 cell noCPT inconclusive
CN(C)c1ccc(Nc2ncnc3c2c(-c2ccccc2)cn3-c2cccc(Cl)c2)cc1	TDP1 cell noCPT inconclusive (no result: Giardia kill, ELG1 DNA repair, IL1B secr inh)
CC(C)c1cc(C(=O)OCC(=O)NC2CCS(=O)(=O)C2)c(O)c(C(C)C)c1 (stereo not given)	DT40 TDP1 CPT inconclusive, TDP1 cell noCPT inconclusive (no result: Giardia kill, ELG1 DNA repair, TDP1 inh)
CC(=O)c1cccc(NC(=O)CSc2nc3c(=O)n(C)c(=O)n(C)c3n2C)c1	none (no result: Giardia kill, ELG1 DNA repair, IL1B secr inh)
COc1ccc(Br)cc1CNC(=O)CCCn1c(=O)c2cccn2c2cccnc21	DT40 TDP1 CPT inconclusive, TDP1 cell noCPT 18µM (no result: Giardia kill, ELG1 DNA repair, IL1B secr inh)
COc1ccc(-c2ccc3c(c2)S(=O)(=O)c2cccc(C(=O)NC4CC4)c2C3=O)cc1OC	DT40 TDP1 CPT inconclusive
CN(C)c1ncnc2c1ncn2[C@H]1CN(Cc2ccc(-c3ccccc3)cc2)C[C@@H](CO)O1	DT40 TDP1 CPT inconclusive, TDP1 cell noCPT 14.6µM (no result: Giardia kill, ELG1 DNA repair, TDP1 inh)
COc1cc(C2NC(=O)CCC2[N+](=O)[O-])cc(OC)c1OC (stereo not given)	ELG1 DNA repair inconclusive (no result: TDP1 inh)
COc1ccc(CN2C(=O)c3ccccc3C(/C=N/OCc3ccc(Cl)cc3)C2=O)cc1 (stereo not given)	DT40 TDP1 CPT 13µM, TDP1 cell noCPT 12µM
CCc1ccc(C(=O)NC2=NC(c3cc(OC)ccc3OC)CC(=O)N2)cc1 (stereo not given)	none (no result: Giardia kill, ELG1 DNA repair, IL1B secr inh)
COc1ccc(C2c3ccc(O)cc3Oc3ncn4nc(-c5ccncc5)nc4c32)cc1OC (stereo not given)	ELG1 DNA repair inconclusive, DT40 TDP1 CPT inconclusive, TDP1 cell noCPT 23µM, IL1B secr inh -70
COc1cccc(C(=O)COc2cccc(NC(=O)c3ccco3)c2)c1	TDP1 cell noCPT inconclusive
N#Cc1ccc(C(=O)Nc2cccc(S(=O)(=O)NC3=NCCC3)c2)cc1	none
Cc1ccc(S(=O)(=O)N2C(=O)CCC2C(=O)O/N=C(\N)c2ccccc2)cc1 (stereo not given)	none
COc1ccc(N(C(=O)c2snc(C(N)=O)c2N)C(C(=O)NC2CCCCC2)c2ccc(C)o2)c(OC)c1 (stereo not given)	DT40 TDP1 CPT 12µM, TDP1 cell noCPT 21µM
Cc1ccc(S(=O)(=O)N2CCc3cc(C(=O)Nc4ccc(C(F)(F)F)cc4)ccc32)cc1	DT40 TDP1 CPT inconclusive, TDP1 cell noCPT inconclusive (no result: Giardia kill, ELG1 DNA repair, IL1B secr inh)
O=C(CSc1nc2ccccc2o1)Nc1nc(-c2ccccc2)c(-c2ccccc2)s1	ELG1 DNA repair inconclusive, DT40 TDP1 CPT 18.4µM, TDP1 cell noCPT 11.6µM
Oc1c(C(c2ccccc2Cl)N2CCCC2)ccc2cccnc12 (stereo not given)	ELG1 DNA repair inconclusive, DT40 TDP1 CPT 14.6µM, TDP1 cell noCPT 16.4µM
O=C1CN(C(=O)CN2C(=O)NC(c3ccccc3)(c3ccccc3)C2=O)c2ccccc2N1	ELG1 DNA repair inconclusive
CCOC(=O)c1c(-c2ccc(C)o2)csc1NC(=O)CSc1ncn[nH]1	none
CC(C)NC(=O)COc1ccc(OCc2ccccc2)cc1	DT40 TDP1 CPT inconclusive, TDP1 cell noCPT 29µM
